Screens (PubChem BioAssay)
CYP2C9 inh: human CYP2C9 inhibition; inhibition, % at 5 µM; AID 777; P11712; 96,000 compounds, 20% hits; CYP2C9 Supersomes, luciferin-H conversion, luminescence;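 active means blocking of liver enzyme CYP2C9 beyond about 50% at 5 µM, limit read from the data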
CYP2C19 inh: inhibitors of human CYP2C19. CYP2C19 Supersomes, luciferin-H EGE luminescence, 30 min. inhibition, % at 5 µM. 96,000 compounds, 21% hits;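 active means CYP2C19 inhibition above a set limit at 5 µM in the primary screen, cut at about 50% in these data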;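 further: plate controls were negative control wells for no effect and 2.5 mM tranylcypromine positive control for full effect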
Target sequence (P33261 whole entry, looked up): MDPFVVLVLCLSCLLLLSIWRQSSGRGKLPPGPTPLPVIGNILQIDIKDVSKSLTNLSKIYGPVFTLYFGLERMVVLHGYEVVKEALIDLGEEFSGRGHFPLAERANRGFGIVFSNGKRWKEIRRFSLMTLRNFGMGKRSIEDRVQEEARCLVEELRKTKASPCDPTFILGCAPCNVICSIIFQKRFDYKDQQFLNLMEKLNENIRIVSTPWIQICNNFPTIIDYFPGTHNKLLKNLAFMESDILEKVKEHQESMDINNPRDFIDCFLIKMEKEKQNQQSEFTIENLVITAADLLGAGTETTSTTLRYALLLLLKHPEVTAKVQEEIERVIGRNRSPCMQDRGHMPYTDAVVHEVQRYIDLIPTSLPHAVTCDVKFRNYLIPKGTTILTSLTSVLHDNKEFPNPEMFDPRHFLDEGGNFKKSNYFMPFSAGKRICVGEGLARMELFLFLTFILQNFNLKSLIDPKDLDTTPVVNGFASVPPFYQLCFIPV
MRP1 act: activators of MRP-1; H69AR cells + doxorubicin, viability rescue, CellTiter-Glo; viability increase, % at 10 µM; 140,000 compounds, 0.61% hits; AID 799;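 active means viability gain under doxorubicin at or above a set limit, the compound median plus 3 SD, cut at about 4.7% in these data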;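 further: MRP-1 overexpressing cells given doxorubicin 25 µM after compound pretreatment; 18-22 h compound pretreatment then 72 h with doxorubicin before readout; 0% = doxorubicin-only wells and 100% = vehicle-treated cells without doxorubicin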
CYP2C9 activ: activators of human CYP2C9; P11712; AID 1024; 96,000 compounds, 1.4% hits; recombinant CYP2C9, luciferin-H conversion, luminescence; active compounds read high; factor 1 = untreated enzyme, 0 = blocked; activation factor at 5 µM;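 active means activation factor of 2 or more for CYP2C9 at a 5 µM dose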;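 further: 0 = sulfaphenazole-blocked wells and 1 = vehicle-only wells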
CYP2C19 activ: increases human CYP2C19 enzyme activity | P33261 | recombinant CYP2C19, luciferin-H EGE luminescence; active compounds read high; 0 = fully inhibited enzyme, 1 = untreated enzyme | activation factor at 5 µM | 96,000 tested, under 10 active | AID 1025;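 active means activation factor of at least 2 at 5 µM in the primary screen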;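 further: 0 = wells with 2.5 mM tranylcypromine and 1 = vehicle-only wells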
MRP resist rev: reverses drug resistance mediated by MRP; H69AR cells + 2 uM doxorubicin, CellTiter-Glo, 72 h; differential viability (reversal), % at 10 µM; 85,000 compounds, 0.04% hits;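 active means viability drop by adding the cancer drug above about 55%, with treated viability meeting a 40% cutoff, limit read from the data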;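 further: viability without doxorubicin minus viability with 2 µM doxorubicin for each compound; larger differential means the compound sensitizes cells more to doxorubicin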
* hit, by the source's call; / = no result given. A selection: hits, their analogues and other compounds. The true share with any hit is near 21%.

SMILES	CYP2C9 inh	CYP2C19 inh	MRP1 act	CYP2C9 activ	CYP2C19 activ	MRP resist rev
O=c1oc(-c2cccs2)nc2sc3c(c12)CCCC3	63.5*	20.1	-0.2	0.4	0.8	4.7
Cc1nnc(-c2cccc(Br)c2)c2cn(-c3ccccc3Cl)nc12	65.7*	60.5*	-2.7	0.3	0.4	/
COC1=Cc2c(ccc3ccc(=O)oc23)OC1(C)C	23.3	0.8	-2.9	0.8	1	3.9
COC(=O)c1cc(OC)c(OC)cc1NC(=S)N1CCN(C/C=C/c2ccccc2)CC1	/	/	-3.2	/	/	/
COc1ccc(-c2nn(CC(=O)N(C)C)c(=O)c3ccccc23)cc1	11.1	6.3	-0.9	0.9	0.9	2.5
Cc1nn(C)c(C(=O)N2CCN(C(=O)c3ccco3)CC2)c1Br	/	/	-2.4	/	/	/
CCOc1ccc(-c2nc(C)c(C(C)=O)n2O)cc1	33.5	17.8	-3.5	0.7	0.8	9.7
COc1ccc(S(=O)(=O)N2CC(O)CC2C(=O)OCC(=O)Nc2ccc(Cl)cn2)cc1 (centres undefined)	-6.8	73.5*	-1.5	1.1	0.3	18.5
CC(=O)Nc1cccc(-c2nnc(SCC(=O)n3c4c(c5ccccc53)CCCC4)n2C)c1	-11.6	92.9*	-1.5	1.1	0.1	7.8
Cc1ccc(C)c(N(C)C(=O)COc2cc(=O)n(C)c3ccccc23)c1	35.2	34.4	-0.8	0.6	0.7	-20.9
CC(=O)/C(=N\Nc1ccc(C)cc1)N1CCOCC1	36.5	80.0*	-1.5	0.6	0.2	/
COc1cc(C)ccc1N(CCCN1C(=O)c2cccc3cccc(c23)C1=O)C(=O)c1cccs1	/	/	8.7*	/	/	/
Cc1cc(O)c(C(C)C)cc1NC(=O)Cn1nc(C)c2ccccc2c1=O	69.3*	30.3	-1.0	0.3	0.7	4.5
O=C(Nc1ccc(-c2cc3ccccc3oc2=O)c(Cl)c1)c1cccnc1	-120.0	22.2	-2.3	2.2*	0.8	/
CCNc1oc(-c2ccc(OC)cc2)nc1S(=O)(=O)c1ccc(Br)cc1	-2.9	9.5	1.6	1	0.9	-3.4
O=C(CN1c2cccc3cccc(c23)S1(=O)=O)NCc1ccc2c(c1)OCO2	-313.8	81.3*	-2.5	4.1*	0.2	0.8
O=C(Nc1nc(-c2cccs2)c(-c2cccs2)s1)C1CCCC1	/	/	0.6	/	/	/
O=C(CN1CCN(c2ccccc2)CC1)N/N=C/c1cccc(F)c1	/	/	0.0	/	/	/
O=C1C2C3c4ccccc4C(c4ccccc43)[C@@H]2C(=O)N1c1cccnc1 (some centres undefined)	/	/	-2.3	/	/	/
O=C(CSc1nnc(CNC(=O)C23CC4CC(CC(C4)C2)C3)n1-c1ccccc1)Nc1ccccc1	/	/	-1.0	/	/	/
O=C1C2C3C=CC(CC3)C2C(=O)N1/N=C/c1ccc(O)cc1 (centres undefined)	-95.9	27.8	-1.2	2*	0.7	/
O=C(CSc1n[nH]c(-c2ccccc2)n1)c1ccc(O)c(O)c1	55.7*	64.0*	-0.8	0.4	0.4	-38.0
Cc1ccccc1S(=O)(=O)Cc1ccc(C(=O)NC(C)c2ccc3c(c2)OCCO3)o1 (centres undefined)	98.5*	98.7*	0.1	0	0	16.3
COc1cc([N+](=O)[O-])ccc1NC(=O)C[n+]1ccccc1	/	/	-3.8	/	/	/
Cc1ccc2nc(SCC(=O)c3c(C)[nH]c4ccccc34)[nH]c2c1	/	/	-1.2	/	/	/
SMILES	CYP2C9 inh	CYP2C19 inh	MRP1 act	CYP2C9 activ	CYP2C19 activ	MRP resist rev
COc1ccc(-n2c(COc3ccccc3)nnc2SCC(N)=O)cc1	22.8	62.6*	0.3	0.8	0.4	-17.2
O=C1c2ccsc2SCCN1Cc1ccc(Cl)cc1	30.0	57.7*	-3.3	0.7	0.4	15.7
CCOc1ccc(-c2nnn(CC(=O)Nc3cc(OC)cc(OC)c3)n2)cc1OCC	0.2	7.7	-0.6	1	0.9	-12.6
Cc1ccc(S(=O)(=O)NCCOc2nc(N(C)C)nc(N3CCOCC3)n2)cc1	39.9	13.7	-1.1	0.6	0.9	/
CC(=O)Nc1ccc(S(=O)(=O)N2CCN(CCCOc3ccccc3Cl)CC2)cc1	48.4	67.9*	-4.2	0.5	0.3	-15.8
CCCCCn1c(CN2CCN(c3cccc(Cl)c3)CC2)nc2c1c(=O)n(C)c(=O)n2C	54.6*	21.6	/	0.5	0.8	25.1
COc1cccc(C2NC(=O)NC(O)(C(F)(F)F)C2C(=O)c2cccnc2)c1OC (centres undefined)	48.6	91.9*	-2.1	0.5	0.1	4.5
Cc1cc2cc3c(cc2nc1SCC(=O)N1CCN(C(=O)c2ccco2)CC1)OCO3	80.1*	48.1	/	0.2	0.5	-8.8
COc1cc(Cn2ccnc2)c(OC)cc1Cn1ccnc1	72.7*	77.5*	-3.3	0.3	0.2	5.2
CCn1nc(C(=O)OCC(=O)c2ccc3c(c2)OCCO3)c2ccccc2c1=O	28.3	18.1	-2.5	0.7	0.8	2.7
CCCCOc1ccc(CNn2c(C)nc3ccccc3c2=O)cc1	66.9*	91.4*	0.0	0.3	0.1	-11.7
Cc1ccccc1-n1c(C)nnc1SCC(=O)N1CC(=O)Nc2ccccc21	-14.7	70.2*	-3.2	1.1	0.3	-21.8
Cc1ccc(/C(N)=N/OC(=O)c2cccs2)cc1	/	/	-4.0	/	/	/
CC(=O)/C(=N/Nc1ccccc1)Sc1nnc(C(O)c2ccccc2)n1-c1ccccc1 (centres undefined)	/	/	-1.6	/	/	/
CC(C)CCNC(=O)c1nnc(Cc2ccc(Cl)cc2)o1	-89.1	11.6	1.1	1.9	0.9	-6.9
Cn1c(NCC(O)c2ccccc2)nc2c1c(=O)n(Cc1ccc(Cl)c(Cl)c1)c(=O)n2C (centres undefined)	/	/	/	/	/	7.0
COc1ccc(Cc2nnc(SCC(=O)NC(C)c3ccccc3)o2)cc1 (centres undefined)	12.3	26.4	-1.2	0.9	0.7	-16.6
Cc1ccc(C)n1-c1ccc(NC(=O)c2ccccc2)cc1	/	/	-4.5	/	/	/
COc1ccc(NS(=O)(=O)c2ccc3nc(COc4ccc(C#N)cc4)[nH]c3c2)cc1	/	/	3.7	/	/	/
COc1cc(C(=O)OCC(=O)c2c[nH]c3ccccc23)ccc1OCC(=O)N1CCOCC1	77.5*	51.0*	-1.6	0.2	0.5	-3.3
CC(Sc1nnc(Cc2cccs2)n1C1CCCCC1)C(=O)NCc1ccco1 (centres undefined)	75.0*	43.3	-1.5	0.3	0.6	21.2
